Assay results from PubChem BioAssay (Tox21).
Inconclusive results are not listed. Activity calls are given as the source filed them. Unless noted, calls come from the whole dose curve; as a rule, active = well fitted curve in the direction sought with a large enough effect in the repeat runs; inconclusive = weak or mixed curves; inactive = no such curve, though single readings can be large; an effect the other way counts as inactive or inconclusive.

Tests used:
[1] = qHTS assay to identify small molecule agonists of the peroxisome proliferator-activated receptor delta (PPARd) signaling pathway - cell viability counter screen (AID 743211); note: nearly all actives have a fitted effect of over 55% in size
Method in brief: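 Viability of GeneBLAzer PPARd UAS-bla HEK293H cells was assessed after 17 h compound incubation at 37C, using CellTiter-Glo reagent added after the reporter read and luminescence recorded 30 min later.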

[2] = target: Peroxisome proliferator-activated receptor delta (Homo sapiens) (UniProt Q03181); experiment: qHTS assay to identify small molecule agonists of the peroxisome proliferator-activated receptor delta (PPARd) signaling pathway (AID 743212; calls by dose curve)
Peroxisome proliferator-activated receptor delta (Homo sapiens), sequence (Q03181 whole entry, looked up): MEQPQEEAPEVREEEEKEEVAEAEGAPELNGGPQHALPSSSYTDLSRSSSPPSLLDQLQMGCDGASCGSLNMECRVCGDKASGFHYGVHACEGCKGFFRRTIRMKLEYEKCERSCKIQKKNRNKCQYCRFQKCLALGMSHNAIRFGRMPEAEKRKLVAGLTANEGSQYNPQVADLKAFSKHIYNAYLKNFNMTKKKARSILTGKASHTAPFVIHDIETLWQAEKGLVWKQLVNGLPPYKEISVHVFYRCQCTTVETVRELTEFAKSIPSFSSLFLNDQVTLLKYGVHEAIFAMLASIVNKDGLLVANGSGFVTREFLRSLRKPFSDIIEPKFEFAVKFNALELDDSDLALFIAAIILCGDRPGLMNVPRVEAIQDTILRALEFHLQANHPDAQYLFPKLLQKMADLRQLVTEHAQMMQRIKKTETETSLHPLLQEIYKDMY
Method in brief: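 Quantitative high-throughput agonist screen in a HEK293H beta-lactamase reporter line under UAS control. Compounds in DMSO, at 37 C. Fluorescence read after 2 h with FRET substrate at room temperature.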

[3] = qHTS assay to identify small molecule agonists of the farnesoid-X-receptor (FXR) signaling pathway - cell viability counter screen (AID 743218); note: nearly all actives have a fitted effect of over 45% in size; note: potency is the fitted concentration of half-maximal effect
Method in brief: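 After 16 h at 37 C with test compounds, FXR-bla HEK 293T cells were given LiveBLAzer B/G substrate for 2 h at RT and then CellTiter-Glo; luminescence was taken after 30 min.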

[4] = qHTS assay to identify small molecule antagonists of the farnesoid-X-receptor (FXR) signaling pathway - cell viability counter screen (AID 743221; active = well fitted cell-killing curve with a large enough effect in the repeat runs, not every such curve was filed as active; note: nearly all actives have a fitted effect of over 50% in size)
Method in brief: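 Quantitative HTS of the Tox21 10K library run in parallel with the beta-lactamase reporter read. HEK 293T cells carrying a UAS-driven bla reporter got compound and 50 uM CDCA (final) for 16 h; ATP-based luminescence followed.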

[5] = target: Vitamin D3 receptor (Homo sapiens) (UniProt P11473); experiment: qHTS assay to identify small molecule agonists of the vitamin D receptor (VDR) signaling pathway (AID 743222; calls by dose curve)
Vitamin D3 receptor (Homo sapiens), sequence (P11473 whole entry, looked up): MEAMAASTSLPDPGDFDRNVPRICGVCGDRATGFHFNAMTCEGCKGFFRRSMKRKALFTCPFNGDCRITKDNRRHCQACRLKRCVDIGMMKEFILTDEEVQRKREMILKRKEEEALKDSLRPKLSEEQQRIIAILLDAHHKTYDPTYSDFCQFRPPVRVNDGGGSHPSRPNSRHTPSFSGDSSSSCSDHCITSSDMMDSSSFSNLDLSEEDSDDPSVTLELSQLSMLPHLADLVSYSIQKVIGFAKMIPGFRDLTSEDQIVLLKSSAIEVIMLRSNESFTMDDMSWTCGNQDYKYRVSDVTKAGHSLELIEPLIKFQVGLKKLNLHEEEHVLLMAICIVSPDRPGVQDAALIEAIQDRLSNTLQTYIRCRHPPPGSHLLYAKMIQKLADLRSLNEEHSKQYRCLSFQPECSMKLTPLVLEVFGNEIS
Method in brief: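 VDR-bla cells were seeded, left 4 h, treated with compounds in DMSO for 16 h, incubated 2 h at RT with B/G FRET substrate, and read for fluorescence.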

[6] = qHTS assay to identify small molecule antagonists of the peroxisome proliferator-activated receptor delta (PPARd) signaling pathway - cell viability counter screen (AID 743213); note: nearly all actives have a fitted effect of over 50% in size
Method in brief: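 PPARd-bla HEK293H cells were treated with compounds plus agonist L165041 (300 nM final) for 17 h at 37 C. Viability was then read in the same wells by CellTiter-Glo luminescence after 30 min at room temperature.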

[7] = target: Bile acid receptor (Homo sapiens) (UniProt Q96RI1); experiment: qHTS assay to identify small molecule agonists of the farnesoid-X-receptor (FXR) signaling pathway (AID 743220; active = well fitted activation curve with a large enough effect in the signal ratio in the repeat runs, not every such curve was filed as active; the % refers to the signal ratio)
Bile acid receptor (Homo sapiens), sequence (Q96RI1 whole entry, looked up): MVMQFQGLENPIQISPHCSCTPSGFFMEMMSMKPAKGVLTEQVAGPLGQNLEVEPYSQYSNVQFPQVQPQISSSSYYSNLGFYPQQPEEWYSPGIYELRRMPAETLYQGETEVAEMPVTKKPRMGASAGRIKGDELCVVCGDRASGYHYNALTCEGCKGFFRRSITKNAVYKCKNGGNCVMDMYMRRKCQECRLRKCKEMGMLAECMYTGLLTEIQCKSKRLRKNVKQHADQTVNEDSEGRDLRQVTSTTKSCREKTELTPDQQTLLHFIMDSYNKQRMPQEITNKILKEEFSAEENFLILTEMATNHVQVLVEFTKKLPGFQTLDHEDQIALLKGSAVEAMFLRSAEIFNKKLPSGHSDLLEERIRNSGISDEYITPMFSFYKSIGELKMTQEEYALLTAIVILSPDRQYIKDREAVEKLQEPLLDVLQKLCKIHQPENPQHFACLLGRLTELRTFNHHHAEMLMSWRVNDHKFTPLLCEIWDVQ
Method in brief: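 Beta-lactamase reporter under UAS control in GeneBLAzer FXR HEK 293T cells (5000/well) measured with LiveBLAzer FRET substrate after 2 h at room temperature. Compound exposure lasted 16 h at 37C.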

[8] = target: Peroxisome proliferator-activated receptor delta (Homo sapiens) (UniProt Q03181); experiment: qHTS assay to identify small molecule antagonists of the peroxisome proliferator-activated receptor delta (PPARd) signaling pathway (AID 743215; active = well fitted inhibition curve with a large enough effect in the signal ratio in the repeat runs, not every such curve was filed as active; the % refers to the signal ratio;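 note: cells stimulated with agonist L165041 at 300 nM final during compound exposure; series mostly up to about 62 µM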)
Method in brief: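 With L165041 present at 300 nM final, compounds were incubated 17 h at 37 C on PPARd UAS-bla HEK293H cells. A FRET-based beta-lactamase substrate was then applied for 2 h at room temperature and fluorescence intensity recorded.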

[9] = target: Vitamin D3 receptor (Homo sapiens) (UniProt P11473); experiment: qHTS assay to identify small molecule antagonists of the vitamin D receptor (VDR) signaling pathway (AID 743223; active = well fitted inhibition curve with a large enough effect in the signal ratio in the repeat runs, not every such curve was filed as active; the % refers to the signal ratio)
Method in brief: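 Fluorescence from LiveBLAzer B/G FRET substrate, read after 2 h at room temperature, reflects beta-lactamase reporter activity in VDR-bla cells treated 16 h at 37C with compounds and agonist 1alpha,25-dihydroxyvitamin D3 (3 nM final).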

[10] = target: Bile acid receptor (Homo sapiens) (UniProt Q96RI1); experiment: qHTS assay to identify small molecule antagonists of the farnesoid-X-receptor (FXR) signaling pathway (AID 743217; active = well fitted inhibition curve with a large enough effect in the signal ratio in the repeat runs, not every such curve was filed as active; the % refers to the signal ratio)
Method in brief: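 In this cell-based antagonist screen, inhibition of CDCA-driven (50 uM final) UAS-beta-lactamase expression in HEK 293T cells was measured by FRET fluorescence following 16 h compound exposure at 37 °C.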

Measured: Potency

Cc1ncsc1CCCl
inactive: [1] | [2] | [3] | [4] | [5]

CN/C(=N\[N+](=O)[O-])NCC1CCOC1 (centres undefined)
inactive: [1] | [6] | [3] | [7] | [4] | [5]

[As]#[In]
inactive: [1] | [6] | [3]

CC1(C(=O)Nc2ccc(O)c(Cl)c2Cl)CCCCC1
inactive: [2] | [6] | [8] | [3] | [7] | [5]

Cc1ncc2n1-c1ccc(Cl)cc1C(c1ccccc1F)=NC2
inactive: [1] | [6] | [3] | [5]

CCOC(=O)N(C)C(=O)CSP(=S)(OCC)OCC
inactive: [2] | [6] | [3] | [7] | [4] | [5]

COc1cc2c(cc1OC)[C@@]13CCN4CC5=CCO[C@H]6CC(=O)N2[C@H]1[C@H]6[C@H]5C[C@H]43
inactive: [1] | [6] | [3] | [4] | [5] | [9]

CCOC(=O)/C=C(C)/C=C/C[C@@H](C)CCCC(C)C
inactive: [2] | [10] | [3] | [7] | [4]

CCOP(=S)(OCC)Oc1nc(Cl)n(C(C)C)n1
inactive: [1] | [3] | [4] | [5] | [9]

O=C(CCCN1CCC(n2c(=O)[nH]c3ccccc32)CC1)c1ccc(F)cc1
inactive: [1] | [6] | [3] | [4] | [5]

C[N+](C)=CCl
inactive: [1] | [6] | [3] | [4] | [5]

O=P(O)(Oc1ccccc1)Oc1ccccc1
inactive: [1] | [6] | [3] | [7] | [4] | [9]

COc1cc(C[C@@H](C)N)c(OC)cc1C
inactive: [2] | [6] | [8] | [10] | [3] | [7] | [4] | [5] | [9]

COC(=O)c1ccccc1S(=O)(=O)NC(=O)Nc1nc(C)cc(C)n1
inactive: [1] | [6] | [3] | [4] | [5] | [9]

CC(Oc1ccc(Oc2ncc(C(F)(F)F)cc2Cl)cc1)C(=O)O (centres undefined)
inactive: [6] | [8] | [5]
active: [3] 21.9 µM

c1cc[c]([Hg][c]2ccccc2)cc1
inactive: [2] | [6] | [4] | [5]

c1coc(-c2nc3ccccc3[nH]2)c1
inactive: [2] | [6] | [8] | [3] | [4] | [5] | [9]

CCOP(=S)(Oc1cnc(C(C)(C)C)nc1)OC(C)C (centres undefined)
inactive: [2] | [8] | [3] | [4] | [5]

CC(CC(C#N)(c1ccccc1)c1ccccc1)N(C)C (centres undefined)
inactive: [2] | [8] | [10] | [7] | [4] | [5]

N#CC(CCc1ccc(Cl)cc1)(Cn1cncn1)c1ccccc1 (centres undefined)
inactive: [2] | [8] | [3] | [7] | [5] | [9]
